This note sets out measurements from PubChem BioAssay AID540341 (National Center for Advancing Translational Sciences (NCATS), 2011).

Records with an inconclusive call do not appear. A number with no mark means an inactive call. Calls follow the shape of the dose curve; as a rule, active = well fitted curve in the direction sought with a large enough effect; inconclusive = small, poorly fitted or top-dose-only effect, or another doubt; inactive = no such curve, though single readings can be large or run the other way.

Lysosomal acid glucosylceramidase (Homo sapiens), sequence (P04062 whole entry, looked up): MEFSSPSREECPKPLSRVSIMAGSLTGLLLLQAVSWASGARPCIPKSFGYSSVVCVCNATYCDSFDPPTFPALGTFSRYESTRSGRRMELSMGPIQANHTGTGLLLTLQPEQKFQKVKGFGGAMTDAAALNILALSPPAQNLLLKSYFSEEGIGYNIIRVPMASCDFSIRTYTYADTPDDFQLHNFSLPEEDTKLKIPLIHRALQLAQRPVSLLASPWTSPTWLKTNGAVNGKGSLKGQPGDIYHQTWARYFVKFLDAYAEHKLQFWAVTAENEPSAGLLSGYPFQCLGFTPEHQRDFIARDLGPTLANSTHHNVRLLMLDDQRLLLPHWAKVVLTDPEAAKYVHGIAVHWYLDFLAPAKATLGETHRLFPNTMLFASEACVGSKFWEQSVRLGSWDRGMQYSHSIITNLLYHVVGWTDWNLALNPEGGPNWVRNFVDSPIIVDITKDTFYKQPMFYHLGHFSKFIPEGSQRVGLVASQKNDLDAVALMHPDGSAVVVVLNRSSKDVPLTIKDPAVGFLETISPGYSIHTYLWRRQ

In the assay the target is Lysosomal acid glucosylceramidase (Homo sapiens) (UniProt P04062). As to the kind of experiment: Activators of Human alpha-Glucosidase as a Potential Chaperone Treatment of Pompe Disease: Glucocerebrosidase Counter Screen. To be noted: Purified GBA enzyme, 4MU-beta-glucoside fluorescence, 40 min; series mostly up to 57.1 µM; activity change, negative = inhibition: at the top concentration. The text has this:
Alpha-glucosidase is responsible for hydrolysis of terminal, non-reducing 1,4-linked alpha-D-glucose residues with release of alpha-D-glucose. It is a lysosomal hydrolase that is required for the degradation of a small percentage (1-3%) of cellular glycogen in human. Deficiency of this enzyme results in glycogen-storage disease type II (GSDII), also referred to as Pompe disease, an autosomal recessive disorder. Structurally normal glycogen is accumulated in lysosomes and cytoplasm in affected patients, primarily in muscle tissues. Excessive glycogen storage within lysosomes may interrupt normal functioning of other organelles and leads to cellular injury. In turn, this leads to enlargement and dysfunction of the entire organ involved (eg, cardiomyopathy and muscle weakness). It has reported that the improper folding and trafficking of alpha-glucosidase resulting from the genetic mutations may account for a significant number of Pompe patients. […] We optimized this alpha-glucosidase assay in 1536-well plate format for identifying the novel small molecule inhibitors with the structures other than the sugar analogs in order to develop the new pharmacological chaperones. NIH Chemical Genomics Center [NCGC] NIH Molecular Libraries Probe Production Centers Network [MLPCN] MLPCN Grant: MH086442-01 Assay Submitter (PI): Wei Zheng
This is a fluorogenic enzyme assay with 4-methylumbelliferyl-beta-D-glucopyranoside as the substrate and purified wildtype glucocerebrosidase as the enzyme preparation. Upon the hydrolysis of this fluorogenic substrate, the resulting product, […] which can be detected by a standard fluorescence plate reader. Data were normalized to the controls for basal activity (without enzyme) and 100% activity (with enzyme). The AC50 values were determined from concentration-response data modeled with the standard Hill equation. Assay buffer: 50 mM citric acid (titrated with potassium phosphate to pH 5.0), 100 mM potassium chloride, 10 mM sodium chloride, 1 mM magnesium chloride, 0.01% Tween-20. 1536-well assay protocol: (1) Add 2 ul/well of glucocerebrosidase enzyme solution (5 nM final) (2) Add 23 nL compounds in DMSO solution. The final titration was 0.5 nM to 58 uM. (3) Add 2 ul of substrate (1 mM final) (4) Incubate at 37C for 40 min. (5) Add 2 ul stop solution (1M NaOH and 1M Glycine mixture, pH 10) (6) Detect the assay plate in a ViewLux plate reader (PerkinElmer) with Ex=365 nm and Em=440nm. Keywords: Glucocerebrosidase, beta-glucosidase, Gaucher Disease, pharmacological chaperone, chaperone therapy, high throughput screening, glucocerebrosidase inhibitor, MLSMR, MLSCN, NIH Roadmap, qHTS and NCGC
On the technique in general: Counterscreens check selectivity or assay interference.
In the case of `O=S(=O)(c1ccc(Cl)cc1)N1CCN(c2nc(-c3cccs3)nc3ccccc23)CC1`, the “activity change, negative = inhibition” value is 0%.

As to `CCCN1CNc2c(c(=O)[nH]c(=S)n2CCc2ccsc2)C1`, the “activity change, negative = inhibition” value is 0%.

Take `CCCN1CNc2c(c(=O)[nH]c(=S)n2CCc2cccc(C)c2C)C1`: the “activity change, negative = inhibition” value is 0.391%.

As for `CCCN1CNc2c(c(=O)[nH]c(=S)n2CCc2cc(Cl)cc(Cl)c2)C1`, the “activity change, negative = inhibition” value was -2.31% [at 48.8 µM].

As for `COc1ccc(CCn2c3c(c(=O)[nH]c2=S)CN(C(C)C)CN3)cc1OC`, the “activity change, negative = inhibition” value was 0%.

Regarding `CCCN1CNc2c(c(=O)[nH]c(=S)n2CCc2cc(Cl)ccc2Cl)C1`, the “activity change, negative = inhibition” value was -1.89% [at 48.8 µM].

With `CCCN1CNc2c(c(=O)[nH]c(=O)n2CCc2ccc(OC)c(OC)c2)C1`, the “activity change, negative = inhibition” value was 0%.

Take `CCCN1CNc2c(c(=O)[nH]c(=S)n2CCc2c(C)cccc2C)C1`: the “activity change, negative = inhibition” value was 0%.

As to `CCCN1CNc2c(c(=O)[nH]c(=S)n2CCC(C)(C)C)C1`, the “activity change, negative = inhibition” value was 0%.

For `c1csc(-c2nc(NCC3CCCO3)c3ccccc3n2)c1` (stereo unspecified), the “activity change, negative = inhibition” value was 0% [at 48.8 µM].

For the molecule `COc1ccc(CCc2c[nH]c(=O)c3cncnc23)cc1OC`, the “activity change, negative = inhibition” value was 2.44%.

On to `CCCN1CNc2c(c(=O)[nH]c(=S)n2Cc2ccc(OC)c(OC)c2)C1`, for which the “activity change, negative = inhibition” value is 0%.

With `CCCN1CNc2c(c(=O)[nH]c(=S)n2CCc2ccc(C)c(C)c2)C1`, the “activity change, negative = inhibition” value was 0%.

On to `COc1ccc(CCn2c(=S)[nH]c(=O)c3nccnc32)cc1OC`, for which the “activity change, negative = inhibition” value is 0%.

`OCCNc1nc(-c2cccs2)nc2ccccc12`: the “activity change, negative = inhibition” value is 0%.

For the molecule `O=S(=O)(c1ccc(Cl)cc1)N1CCN(c2nc(Nc3cc(Cl)ccc3O)nc3ccccc23)CC1`, the “activity change, negative = inhibition” value was 0% [at 48.8 µM].

For `CCCN1CNc2c(c(=O)[nH]c(=S)n2CCc2ccc(C)cc2C)C1`, the “activity change, negative = inhibition” value is -4.57%.

Turning to `CCCN1CNc2c(c(=O)[nH]c(=S)n2CCc2cccc(Cl)c2Cl)C1`, the “activity change, negative = inhibition” value was -9.82%.

As to `COc1ccc(CCn2c3c(c(=O)[nH]c2=S)CN(C)CN3)cc1OC`, the “activity change, negative = inhibition” value was 0%.

On to `COc1ccc(CCn2c3c(c(=O)[nH]c2=S)CN(c2ccccc2)CN3)cc1OC`, for which the “activity change, negative = inhibition” value was 0%.

For the molecule `COc1ccc(CCn2c(=S)[nH]c(=O)c3c(C)cc(C)nc32)cc1OC`, the “activity change, negative = inhibition” value is -5.66%.

Regarding `CCCN1CNc2c(c(=O)[nH]c(=S)n2CCc2ccc3c(c2)OCCO3)C1`, the “activity change, negative = inhibition” value was 0%.

On to `COc1ccc(C#Cc2cnc(Cl)c3cncnc23)cc1OC`, for which the “activity change, negative = inhibition” value is 1.38% [at 48.8 µM].

On to `COc1ccc(CCn2c(=S)[nH]c(=O)c3[nH]cnc32)cc1OC`, for which the “activity change, negative = inhibition” value is -5.98%.

As for `CCCN1CNc2c(c(=O)[nH]c(=S)n2CCc2cc(C)ccc2C)C1`, the “activity change, negative = inhibition” value was 0%.

In the case of `COc1ccc(C#Cc2c[nH]c(=O)c3cncnc23)cc1OC`, the “activity change, negative = inhibition” value was -3.96%.
